A number with no mark means an inactive call.
Columns and labels:
Assay in all cases: log2 ratio of Biotin-Ahx-Ub-VS probe labelling (fragment/DMSO); higher = less target engagement (more negative = stronger competition), active = hit call of the paper (q ≤ 0.05, log2 ratio ≤ -1)
Conditions in all cases: compound concentration: 200 uM; treatment time: 3 h
UniProt O00507 = target: UniProt O00507
Method in brief: (§1)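 The table lists average log2 ratios of fragment over vehicle, from an unpaired t-test on global-median-normalised Spectronaut label-free quantities. Proteins with ≥2 unique peptides were used. Samples were HEK293T lysate (495 µg) treated in triplicate with fragment at 200 µM or vehicle for 3 h, then with Biotin-Ahx-Ub-VS (0.5 µM final) for 1 h, with labelled DUBs NeutrAvidin-enriched and run by diaPASEF LC-MS/MS.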

UniProt P51784 = target: UniProt P51784
Chain of UniProt P51784 (P51784 whole entry): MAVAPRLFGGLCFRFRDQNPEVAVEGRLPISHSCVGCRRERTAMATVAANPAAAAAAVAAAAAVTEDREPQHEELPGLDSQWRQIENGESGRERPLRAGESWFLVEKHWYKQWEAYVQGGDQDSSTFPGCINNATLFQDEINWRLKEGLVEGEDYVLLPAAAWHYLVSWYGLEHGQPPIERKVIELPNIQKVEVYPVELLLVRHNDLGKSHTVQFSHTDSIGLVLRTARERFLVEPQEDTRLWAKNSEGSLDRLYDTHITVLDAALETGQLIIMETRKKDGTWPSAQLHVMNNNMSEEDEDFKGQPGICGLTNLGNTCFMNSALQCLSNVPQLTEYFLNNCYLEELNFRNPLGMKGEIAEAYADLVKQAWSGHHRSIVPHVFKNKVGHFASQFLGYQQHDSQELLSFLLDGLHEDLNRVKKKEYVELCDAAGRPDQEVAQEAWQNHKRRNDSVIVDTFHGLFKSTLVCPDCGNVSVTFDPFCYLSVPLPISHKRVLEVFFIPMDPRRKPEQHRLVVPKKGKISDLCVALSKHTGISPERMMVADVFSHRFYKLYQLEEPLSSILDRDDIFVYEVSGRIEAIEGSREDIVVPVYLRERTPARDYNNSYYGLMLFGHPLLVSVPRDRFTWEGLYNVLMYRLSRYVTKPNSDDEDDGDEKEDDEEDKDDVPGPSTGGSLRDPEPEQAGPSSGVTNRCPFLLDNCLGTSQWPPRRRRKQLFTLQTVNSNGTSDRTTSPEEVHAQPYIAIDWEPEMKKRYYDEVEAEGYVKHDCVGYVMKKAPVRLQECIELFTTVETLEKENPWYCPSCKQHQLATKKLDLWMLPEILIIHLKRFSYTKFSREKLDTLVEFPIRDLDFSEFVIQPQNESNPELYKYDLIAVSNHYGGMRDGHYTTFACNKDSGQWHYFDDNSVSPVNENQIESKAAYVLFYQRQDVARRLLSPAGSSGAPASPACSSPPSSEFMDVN
Method in brief: as §1

UniProt Q5T2D3 = target: T1, UniProt Q5T2D3
T1 sequence (whole entry): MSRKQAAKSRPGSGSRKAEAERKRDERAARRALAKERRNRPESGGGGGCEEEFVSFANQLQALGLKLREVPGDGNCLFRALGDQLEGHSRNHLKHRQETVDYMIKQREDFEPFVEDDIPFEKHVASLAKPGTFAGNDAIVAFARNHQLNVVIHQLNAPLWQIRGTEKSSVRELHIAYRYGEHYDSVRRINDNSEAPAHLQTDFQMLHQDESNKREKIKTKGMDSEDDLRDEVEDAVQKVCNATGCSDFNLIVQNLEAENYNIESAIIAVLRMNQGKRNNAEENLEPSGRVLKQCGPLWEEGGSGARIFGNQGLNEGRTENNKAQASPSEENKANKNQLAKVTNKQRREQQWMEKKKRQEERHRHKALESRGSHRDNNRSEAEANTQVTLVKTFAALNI
Method in brief: as §1

UniProt Q8TE49 = target: T2, UniProt Q8TE49
T2 sequence (whole entry): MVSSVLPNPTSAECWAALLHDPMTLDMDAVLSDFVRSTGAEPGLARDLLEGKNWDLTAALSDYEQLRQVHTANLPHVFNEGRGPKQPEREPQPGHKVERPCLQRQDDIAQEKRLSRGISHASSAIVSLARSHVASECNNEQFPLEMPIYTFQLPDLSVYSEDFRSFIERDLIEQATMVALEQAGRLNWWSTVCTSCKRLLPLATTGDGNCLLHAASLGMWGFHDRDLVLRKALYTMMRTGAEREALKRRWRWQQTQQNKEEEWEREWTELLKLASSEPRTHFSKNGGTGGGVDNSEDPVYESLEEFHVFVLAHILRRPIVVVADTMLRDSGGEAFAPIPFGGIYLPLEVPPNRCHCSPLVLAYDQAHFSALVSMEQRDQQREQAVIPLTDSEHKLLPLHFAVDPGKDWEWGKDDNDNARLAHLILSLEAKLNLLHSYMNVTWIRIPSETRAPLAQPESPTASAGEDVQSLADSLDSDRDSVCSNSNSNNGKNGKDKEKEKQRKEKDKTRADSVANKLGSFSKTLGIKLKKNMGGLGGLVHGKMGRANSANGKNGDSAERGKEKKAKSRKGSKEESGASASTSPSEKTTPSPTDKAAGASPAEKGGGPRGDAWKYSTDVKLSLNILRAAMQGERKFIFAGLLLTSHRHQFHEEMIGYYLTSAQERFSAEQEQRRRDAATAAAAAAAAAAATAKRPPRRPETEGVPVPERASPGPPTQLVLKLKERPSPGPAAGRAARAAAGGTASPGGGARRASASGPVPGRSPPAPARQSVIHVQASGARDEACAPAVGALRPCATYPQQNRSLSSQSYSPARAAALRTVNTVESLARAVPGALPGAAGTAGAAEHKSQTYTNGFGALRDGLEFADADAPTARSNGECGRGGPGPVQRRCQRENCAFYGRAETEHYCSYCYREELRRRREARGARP
Method in brief: as §1

UniProt Q9P2H5 = target: T3, UniProt Q9P2H5
T3 sequence (whole entry): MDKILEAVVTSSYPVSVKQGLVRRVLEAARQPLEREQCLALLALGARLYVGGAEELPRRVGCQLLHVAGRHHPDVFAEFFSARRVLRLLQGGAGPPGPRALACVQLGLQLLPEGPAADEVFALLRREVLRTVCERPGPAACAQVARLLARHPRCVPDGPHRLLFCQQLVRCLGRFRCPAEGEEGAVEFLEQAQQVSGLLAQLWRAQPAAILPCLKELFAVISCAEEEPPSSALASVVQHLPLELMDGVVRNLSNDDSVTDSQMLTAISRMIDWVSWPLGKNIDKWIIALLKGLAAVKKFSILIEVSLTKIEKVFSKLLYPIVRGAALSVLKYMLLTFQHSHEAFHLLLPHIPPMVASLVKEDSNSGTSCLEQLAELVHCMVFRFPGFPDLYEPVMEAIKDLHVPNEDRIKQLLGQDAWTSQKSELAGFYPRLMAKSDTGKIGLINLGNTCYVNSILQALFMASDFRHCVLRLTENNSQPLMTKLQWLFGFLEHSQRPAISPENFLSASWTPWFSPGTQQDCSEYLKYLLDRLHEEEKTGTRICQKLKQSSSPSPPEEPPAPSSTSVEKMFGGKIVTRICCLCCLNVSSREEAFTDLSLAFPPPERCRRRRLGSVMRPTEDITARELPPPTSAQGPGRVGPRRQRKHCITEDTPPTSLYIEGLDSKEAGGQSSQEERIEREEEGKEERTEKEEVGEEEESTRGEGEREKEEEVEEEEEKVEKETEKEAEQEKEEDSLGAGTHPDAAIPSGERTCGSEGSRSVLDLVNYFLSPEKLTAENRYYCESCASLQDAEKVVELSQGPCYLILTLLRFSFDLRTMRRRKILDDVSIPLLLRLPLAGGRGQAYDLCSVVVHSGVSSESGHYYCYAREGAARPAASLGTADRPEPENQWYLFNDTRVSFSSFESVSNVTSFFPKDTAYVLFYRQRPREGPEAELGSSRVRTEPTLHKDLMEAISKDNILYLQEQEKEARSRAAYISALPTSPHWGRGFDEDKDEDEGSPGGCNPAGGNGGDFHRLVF
Method in brief: as §1

UniProt Q9UGI0 = target: T4, UniProt Q9UGI0
T4 sequence (whole entry): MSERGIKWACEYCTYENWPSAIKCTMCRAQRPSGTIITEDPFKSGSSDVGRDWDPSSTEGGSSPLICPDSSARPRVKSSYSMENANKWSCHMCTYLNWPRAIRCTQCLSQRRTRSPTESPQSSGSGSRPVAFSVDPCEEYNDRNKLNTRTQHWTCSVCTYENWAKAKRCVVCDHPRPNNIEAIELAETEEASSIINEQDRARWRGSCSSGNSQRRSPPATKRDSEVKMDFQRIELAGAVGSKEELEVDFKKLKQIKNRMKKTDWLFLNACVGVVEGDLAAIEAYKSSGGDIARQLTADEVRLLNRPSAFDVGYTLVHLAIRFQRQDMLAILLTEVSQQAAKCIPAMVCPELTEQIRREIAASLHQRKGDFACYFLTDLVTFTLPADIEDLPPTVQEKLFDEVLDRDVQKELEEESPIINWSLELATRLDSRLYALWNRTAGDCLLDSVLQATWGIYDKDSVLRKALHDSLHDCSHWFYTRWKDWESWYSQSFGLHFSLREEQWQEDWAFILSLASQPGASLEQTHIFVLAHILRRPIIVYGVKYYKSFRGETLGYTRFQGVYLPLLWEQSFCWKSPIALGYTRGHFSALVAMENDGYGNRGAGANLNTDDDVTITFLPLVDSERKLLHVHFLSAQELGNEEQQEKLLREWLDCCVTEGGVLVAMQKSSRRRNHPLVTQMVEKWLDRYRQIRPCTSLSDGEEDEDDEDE
Method in brief: as §1

YOD1 = target: T5, YOD1 (UniProt Q5VVQ6)
T5 sequence (whole entry): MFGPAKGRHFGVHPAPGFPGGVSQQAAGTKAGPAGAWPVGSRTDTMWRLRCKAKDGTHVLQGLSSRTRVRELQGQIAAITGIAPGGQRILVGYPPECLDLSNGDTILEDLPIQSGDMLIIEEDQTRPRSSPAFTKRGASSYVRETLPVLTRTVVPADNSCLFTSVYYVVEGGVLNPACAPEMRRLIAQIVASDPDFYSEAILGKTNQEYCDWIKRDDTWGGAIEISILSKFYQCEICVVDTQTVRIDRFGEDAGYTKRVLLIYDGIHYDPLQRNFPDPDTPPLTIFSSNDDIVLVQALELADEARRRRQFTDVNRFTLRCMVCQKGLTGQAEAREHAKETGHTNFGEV
Method in brief: as §1

Chain of UniProt O00507 (O00507 whole entry, the tested form may be a part): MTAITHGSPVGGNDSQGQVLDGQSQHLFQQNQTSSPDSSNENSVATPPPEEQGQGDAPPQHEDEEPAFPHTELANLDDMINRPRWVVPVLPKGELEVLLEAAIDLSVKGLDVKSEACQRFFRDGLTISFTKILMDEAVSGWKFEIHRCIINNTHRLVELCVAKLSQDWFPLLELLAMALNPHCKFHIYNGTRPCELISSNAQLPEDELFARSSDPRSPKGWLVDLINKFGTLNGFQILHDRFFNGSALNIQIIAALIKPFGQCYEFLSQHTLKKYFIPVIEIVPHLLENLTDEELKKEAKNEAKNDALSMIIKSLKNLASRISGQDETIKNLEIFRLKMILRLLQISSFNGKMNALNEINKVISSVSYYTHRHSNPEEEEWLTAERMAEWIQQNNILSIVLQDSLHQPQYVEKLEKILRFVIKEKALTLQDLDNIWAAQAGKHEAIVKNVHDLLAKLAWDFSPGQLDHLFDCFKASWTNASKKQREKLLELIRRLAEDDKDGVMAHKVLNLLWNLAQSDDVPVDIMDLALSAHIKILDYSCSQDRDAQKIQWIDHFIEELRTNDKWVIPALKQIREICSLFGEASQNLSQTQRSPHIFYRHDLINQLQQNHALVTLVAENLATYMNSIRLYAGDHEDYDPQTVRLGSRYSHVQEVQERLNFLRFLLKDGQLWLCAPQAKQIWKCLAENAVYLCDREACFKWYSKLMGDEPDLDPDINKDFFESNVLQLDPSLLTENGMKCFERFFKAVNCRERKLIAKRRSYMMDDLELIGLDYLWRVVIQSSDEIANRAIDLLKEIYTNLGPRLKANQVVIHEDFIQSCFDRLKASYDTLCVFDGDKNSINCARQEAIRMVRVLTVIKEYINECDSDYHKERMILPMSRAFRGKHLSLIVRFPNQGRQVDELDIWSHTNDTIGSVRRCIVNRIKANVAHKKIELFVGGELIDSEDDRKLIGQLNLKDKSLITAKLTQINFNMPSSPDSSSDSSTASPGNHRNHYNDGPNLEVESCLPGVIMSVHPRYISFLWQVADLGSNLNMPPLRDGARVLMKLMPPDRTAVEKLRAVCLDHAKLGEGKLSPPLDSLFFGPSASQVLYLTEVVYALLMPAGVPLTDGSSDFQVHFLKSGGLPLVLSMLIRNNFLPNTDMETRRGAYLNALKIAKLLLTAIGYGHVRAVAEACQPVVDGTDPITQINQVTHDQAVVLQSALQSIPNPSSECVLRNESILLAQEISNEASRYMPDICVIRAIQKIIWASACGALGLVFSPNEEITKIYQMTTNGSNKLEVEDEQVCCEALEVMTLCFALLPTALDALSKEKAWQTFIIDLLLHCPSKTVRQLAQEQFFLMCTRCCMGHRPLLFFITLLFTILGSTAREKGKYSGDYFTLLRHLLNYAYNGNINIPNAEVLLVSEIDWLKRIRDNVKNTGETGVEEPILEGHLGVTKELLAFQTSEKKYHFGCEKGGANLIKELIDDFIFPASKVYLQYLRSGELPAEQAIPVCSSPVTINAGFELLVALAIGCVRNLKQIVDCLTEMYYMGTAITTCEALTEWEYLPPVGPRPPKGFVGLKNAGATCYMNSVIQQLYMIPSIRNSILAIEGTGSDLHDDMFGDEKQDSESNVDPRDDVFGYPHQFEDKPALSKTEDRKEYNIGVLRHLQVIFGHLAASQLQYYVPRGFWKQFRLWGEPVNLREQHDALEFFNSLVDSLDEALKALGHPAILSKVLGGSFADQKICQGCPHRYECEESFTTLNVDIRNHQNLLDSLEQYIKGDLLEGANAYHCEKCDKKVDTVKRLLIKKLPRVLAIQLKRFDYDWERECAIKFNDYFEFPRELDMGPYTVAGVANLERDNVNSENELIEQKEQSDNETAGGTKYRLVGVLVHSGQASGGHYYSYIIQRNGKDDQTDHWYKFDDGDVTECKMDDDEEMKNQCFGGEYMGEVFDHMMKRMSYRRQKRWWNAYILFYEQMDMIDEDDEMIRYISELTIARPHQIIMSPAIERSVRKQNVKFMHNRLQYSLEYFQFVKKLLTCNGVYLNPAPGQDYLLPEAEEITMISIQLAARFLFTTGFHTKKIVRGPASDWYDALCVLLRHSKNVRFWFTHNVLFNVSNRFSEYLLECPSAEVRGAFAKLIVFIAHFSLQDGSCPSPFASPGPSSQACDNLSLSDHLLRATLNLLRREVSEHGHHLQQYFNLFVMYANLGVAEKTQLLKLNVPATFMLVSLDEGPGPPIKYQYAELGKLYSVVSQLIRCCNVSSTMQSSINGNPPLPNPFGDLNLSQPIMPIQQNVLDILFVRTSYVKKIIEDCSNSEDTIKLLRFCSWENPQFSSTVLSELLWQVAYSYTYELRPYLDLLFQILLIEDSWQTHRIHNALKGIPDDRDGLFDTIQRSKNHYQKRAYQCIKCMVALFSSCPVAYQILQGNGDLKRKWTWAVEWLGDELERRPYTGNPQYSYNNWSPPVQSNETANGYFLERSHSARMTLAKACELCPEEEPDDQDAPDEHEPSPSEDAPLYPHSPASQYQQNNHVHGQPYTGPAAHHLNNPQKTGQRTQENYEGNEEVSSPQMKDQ

Row | Compound | log2 ratio of Biotin-Ahx-Ub-VS probe labelling (UniProt O00507) | log2 ratio of Biotin-Ahx-Ub-VS probe labelling (UniProt P51784) | log2 ratio of Biotin-Ahx-Ub-VS probe labelling (UniProt Q5T2D3) | log2 ratio of Biotin-Ahx-Ub-VS probe labelling (UniProt Q8TE49) | log2 ratio of Biotin-Ahx-Ub-VS probe labelling (UniProt Q9P2H5) | log2 ratio of Biotin-Ahx-Ub-VS probe labelling (UniProt Q9UGI0) | log2 ratio of Biotin-Ahx-Ub-VS probe labelling (YOD1)
1 | O=C(CCl)Nc1ccc(F)cc1Cl | -0.442 | -0.238 | -0.425 | -1.35 | -0.211 | -1.18 (active) | -0.759
2 | Cl.O=C(CCl)NCc1cc2c(nc1O)CCCC2 | -0.0624 | 0.0791 | -0.333 | -0.515 | -0.244 | -0.421 | -0.158
3 | COc1cccc(CN(C)C(=O)CCl)c1 | -0.462 | -0.179 | -0.0411 | -0.149 | 0.258 | -1.23 (active) | 0.0172
4 | Cn1cc(CN(Cc2ccc(Cl)cc2)C(=O)CCl)cn1 | -0.606 | -0.11 | 0.147 | -0.82 | -0.065 | -0.327 | -0.0228
5 | O=C(CCl)NC1CCOc2ccccc21 (stereo not drawn) | -0.574 | -0.702 | -0.795 | -1.79 (active) | -0.687 | -0.865 | -0.774
6 | Cc1cc(NC(=O)CCl)n(-c2ccccc2)n1 | 0.159 | -0.0134 | 0.000838 | -0.548 | -0.36 | -0.672 | 0.179
7 | O=C(CCl)NC(Cn1ccccc1=O)c1ccccc1 (stereo not drawn) | 0.0241 | 0.0376 | 0.0727 | -0.0581 | 0.148 | -0.146 | 0.00589
8 | O=C(CCl)NCc1cccc(N2CCCC2=O)c1 | -0.0239 | 0.0359 | 0.0544 | -0.351 | 0.0802 | -0.491 | 0.144
9 | N#Cc1cnn(-c2ccccc2)c1NC(=O)CCl | -0.331 | -0.12 | -0.209 | -1.4 (active) | -0.407 | -1.04 (active) | -0.327

— the supplement of paper PMC11732987, “Enantioselective OTUD7B fragment discovery through chemoproteomics screening and high-throughput optimisation” (Communications Chemistry, 2025)
